# Data taken from ChEMBL document CHEMBL4513216, “Probing the Open Global Health Chemical Diversity Library for Multistage-Active Starting Points for Next-Generation Antimalarials” (ACS Infect Dis, 2020).
# Among all 69,000 compounds or so, about 8,600 (12%) showed an effect of 50% or more. For the sample, strong results were picked, then their nearest neighbours and some compounds at random.
# Tested on: Plasmodium berghei
# Test: Screen against P. berghei liver stage (PbLuc), transformed with Luciferase, at 10uM
# Assay type: functional, HepG2
# Details: tested at 10 uM
row,SMILES,INHIBITION [%]
1,CC(=O)c1cnc(N(C)Cc2cc(C)cc(C)n2)nc1C,28.5
2,CC(C)c1nccn1Cc1cc(C(=O)NCC(C)n2ccnc2)n[nH]1 (stereo not given),26
3,COc1ccc(CNCc2ccnc(N3CCOCC3)c2)cc1OC,27.1
4,Cc1cc(C)nc(N2CCC(OCCN3CCCCC3)C2)n1 (stereo not given),58.2
5,CCN(C1CCN(c2cccc(F)c2C(C)=O)CC1)S(C)(=O)=O,20.4
6,COC(=O)c1ccoc1CN(C)CC(=O)N(C)C,22.8
7,c1cncc(CN2CCO[C@@H]3CN(Cc4ccoc4)CC[C@@H]3C2)c1,50.9
8,CCC(=O)N1CCN(C(=O)Nc2ccc(Cl)cc2)[C@H]2CS(=O)(=O)C[C@H]21,61
9,Cc1cc(C)n(C2CCCN(C(=O)Cc3cccs3)C2)n1 (stereo not given),-5.25
10,CC(C)(CN)NS(=O)(=O)c1c(F)cccc1F,-4.62
11,CCc1nc(CN(C)C2CCN(Cc3nc(C4CC4)no3)C2)no1 (stereo not given),-31.6
12,Cc1cc(C)n(CC2CCCN2C(=O)c2ccnc(N(C)C)c2)n1 (stereo not given),3.73
13,Cn1cc(C(O)CNC(=O)c2ccc(F)cc2Cl)cn1 (stereo not given),51.6
14,Cc1nc(C(=O)NS(=O)(=O)c2cccc(C#N)c2)cs1,61.1
15,c1cc(CN2CCC(c3ccnc4nccn34)C2)ccn1 (stereo not given),35.7
16,COCCN1C[C@@H]2CN(c3ncc(F)cn3)C[C@@H]2C1=O,53.4
17,CS(=O)(=O)NCc1cc(=O)n2c(n1)CN(Cc1ccco1)CCC2,52.3
18,Cc1ccoc1C(=O)N1CC[C@H]2[C@H](C[C@@H](CN3CCCC3)N2C)C1,47.4
19,CCSCCNc1nc2c(s1)c(C)nn2C,25.8
20,CCC(=O)N1CC[C@H]2[C@H](C[C@@H](CN3CCCC3)N2c2nccs2)C1,-0.284
21,C[C@@H]1CN(Cc2ccncc2)C[C@@]1(O)C1CC1,3.19
22,CN(C)c1nc2c(c(N(C)C)n1)CCN(C(=O)CN1CCC(O)CC1)C2,56.1
23,CCc1ccc(NC(=O)C2CCN(C(=O)COC)CC2)cc1,39.3
24,CCN1CCN(CCCNC(=O)c2cc3ccc(C)cc3nc2C)CC1,37.2
25,CC(C)(C)NC(=O)Cn1c(=O)n(Cc2ccco2)c2ncccc21,61.9
26,Cc1ccc(CN2CCCC3(COCCN(Cc4c[nH]nn4)C3)C2)s1 (stereo not given),65.6
27,c1csc(CN2CCc3nc(N4CCOCC4)nc(NC4CC4)c3C2)n1,57.1

row,SMILES,INHIBITION [%]
1,Cc1cccnc1NC(=O)C1CCCN1Cc1ccccc1 (stereo not given),-10.4
2,COC(=O)c1ccc(C(=O)N2CCc3c(ncn3C3CC3)C2)cc1,-36.95
3,N#Cc1ccnc(N2CCN(C3CCOC3=O)CC2)c1 (stereo not given),-33.1
4,COc1cccc(-c2nc(C)c(C(=O)N[C@H](CO)CC(C)C)s2)c1,-23.7
5,CCCC(=O)N1CC[C@@H]2[C@H](CC1)N(Cc1cccc(C)n1)CCS2(=O)=O,57.1
6,COc1ccc(N2CCC(NC(=O)c3sccc3C)CC2)cc1,45
7,CS(=O)(=O)N1C[C@@H](O)[C@H](N2CCN(c3ccccc3)CC2)C1,-18.8
8,Cc1ccc2[nH]c(C(=O)N3CCC4(CC3)C(=O)NCCN4C)nc2c1,10.4
9,CCn1cc(NC(=O)C2CCN(Cc3nc(C)c(C)o3)CC2)cn1,8.31
10,CCNc1ncc(C(=O)N(C)Cc2nc3ccccc3n2C)cn1,16.2
11,COC(=O)CCC(=O)N1CCCC2(CCCN2Cc2cccc(F)c2)C1 (stereo not given),37.6
12,CCc1cnc(N2CC[C@@H]3CN(CCC(C)C)S(=O)(=O)[C@@H]3CC2)nc1,-23.7
13,CNC(=O)c1cccc(C2CNCCN2C(=O)c2ccn(C)n2)c1 (stereo not given),33.7
14,CCc1nc(CN2CCCN(CC(=O)N3CCOCC3)CC2)no1,13.8
15,CNC(=O)CCC(=O)N1CCOC(c2ccc3cc(OC)ccc3c2)C1 (stereo not given),78.15
16,CC(=O)N1CCc2c(nc(N(C)C)nc2N(C)CCC2CCCCO2)C1 (stereo not given),-10.4
17,COCCN1CCCN(C(=O)NC(C)Cn2cccn2)CC1 (stereo not given),42.6
18,COc1ccccc1-n1cc(C(=O)NCCCn2ccnn2)cn1,-12.5
19,O=C(NCCc1c[nH]cn1)c1ccc2c(c1)C(=O)N(C1CC1)C2=O,-36.3
20,c1cnc(-c2nc(CN3CCn4c(nnc4C4CC4)C3)cs2)nc1,-0.219
21,O=C(CCc1cc2n(n1)CCNC2)NCCS(=O)(=O)N1CCCC1,-18.1
22,Cc1nc(COC[C@H]2CCC[C@@]23CN(C(C)C)CCO3)cs1,12.4
23,Cc1n[nH]c(C)c1CCC(=O)N1CCC(O)(CN2CCOCC2)C1 (stereo not given),53.65
24,O=C(c1cccs1)N1CCC(O)(CN2CCc3ccccc3C2)C1 (stereo not given),37.5
25,O=C(C1CCCC1)N1CCC(C(O)c2ccc(F)cc2)CC1 (stereo not given),31.7
26,CC(C)c1nnc(CCC(=O)N2CCOC(c3cnccn3)C2)o1 (stereo not given),11.8
27,CCc1ncnc2c1CCN(CCOC)CC2,32.5

row,SMILES,INHIBITION [%]
1,CCCN(Cc1nccn1C)C(=O)c1cc(C)nc(C)n1,42.1
2,Cn1cc(CN2C[C@@H]3COC[C@H](C(=O)Nc4cccnc4)[C@@H]3C2)cn1,0.542
3,Cc1noc(C)c1-c1cccc(CC2CCN(C(=O)CN)C2)n1 (stereo not given),36.7
4,Cc1cccc(CN2C[C@@H]3CN(Cc4ccoc4)CCO[C@@H]3C2)n1,23.3
5,O=C(C1CCOC1)N1C[C@H]2CN(Cc3cccc(F)c3)C(=O)[C@H]2C1 (stereo not given in full),34.9
6,CC(C)c1cc(COCCCC(=O)O)no1,38.2
7,Cc1ccc(CNC(=O)Nc2nncs2)cn1,27.4
8,O=C(CCc1cc(F)ccc1F)NS(=O)(=O)c1ccc2c(c1)OCCO2,42
9,COc1ccc2cc(C3CN(C(=O)C4CCOCC4)CCO3)ccc2c1 (stereo not given),66.8
10,CCCC(O)CN1CC(C)(C)CN(C(=O)c2ccc(SC)cc2)CC1=O (stereo not given),43.4
11,Cc1cnn(CC2CCCCN2Cc2nc(N)c3ccccc3n2)c1 (stereo not given),58.2
12,Cc1ccnc(NC(=O)C2CCN(CCCn3ccnc3C)CC2)c1,44.3
13,Cc1cnn(CC(=O)N2CCCN(Cc3cnn(C(C)C)c3)CC2)c1,33.7
14,CCC(C(=O)NC1(COC)CCCC1)n1cccn1 (stereo not given),8.08
15,Cc1nc(N2CCN(C)CC2)ncc1C(=O)N1CC[C@](C)(O)[C@H](C)C1,-10.2
16,CN([C@@H]1CCC[C@@H](n2ccnc2)[C@@H]1O)S(=O)(=O)c1cn(C)cn1,13.7
17,Cc1cccc(C)c1OCC(=O)N1CCOCC1c1ncon1 (stereo not given),-53.2
18,NC(=O)c1cccc(CCNCc2cnc(C3CCC3)s2)c1,82.5
19,Cc1ccc(CN(CCN(C)C)Cc2ncc[nH]2)s1,17.6
20,Cc1ccc(C)c(OC2CCN(C(=O)NCC(=O)N3CCCC3)CC2)c1,-29.5
21,CC(=O)Nn1c(C)cc(CN2CCC(c3ccncc3)CC2)c1C,28
22,CN1CCCC1c1cncc(C(=O)NCCN2CCCC2)n1 (stereo not given),-40.1
23,CCOc1ccc(S(=O)(=O)C(C)C(=O)Nc2cc(C)no2)cc1 (stereo not given),-11.9
24,O=C(NCc1ccccn1)[C@H]1COC[C@H]2CN(Cc3ccoc3)C[C@H]21,31.8
25,Cc1ncoc1C(=O)N1CCn2c(COc3cccnc3)cnc2C1C (stereo not given),5.67
26,C[C@@H](O)[C@H](NC(=O)c1csc2nc(-c3ccccc3F)cn12)C(N)=O,76.9
27,C=C(C)CN1CCN(Cc2cnc(OC)nc2)CC1,25.6

row,SMILES,INHIBITION [%]
1,CCN(Cc1nonc1C)C(=O)Cn1nc(C(F)(F)F)cc1C,44.35
2,CS(=O)(=O)N1C[C@H]2CC[C@@H](C1)N(C(=O)Cn1ccc3ccccc31)C2,-7.98
3,CN1CCCC(CCC(=O)N2CCc3onc(C(=O)N(C)C)c3C2)C1 (stereo not given),12
4,Cc1cc(C2CCCN2Cc2nc3ccccc3o2)on1 (stereo not given),-12.2
5,CS(=O)(=O)c1ccc(NC(=O)CSC(F)(F)F)cn1,39.8
6,Cn1nc(C2CN(S(C)(=O)=O)C2)c2nccnc21,35.2
7,CCCOc1ccccc1NCC(=O)Nc1ccc(CC)cc1,15
8,Cc1csc(C(=O)N2CC(S(=O)(=O)C3CCCCC3)C2)c1,75.2
9,CN(Cc1ccc2nsnc2c1)C(=O)Cn1ncc(N(C)C)cc1=O,5.46
10,Cc1cnn(CCNc2ncnc3c2CCN(CC2CCOC2)CC3)c1 (stereo not given),60
11,O=C(Cc1ccccc1Cl)N1CCN(CC(O)COCCO)CC1 (stereo not given),57.85
12,CC(C)c1cc(C2CCCN2C(=O)CN2C(=O)CCNC2=O)no1 (stereo not given),5.91
13,CCN(C)c1ncnc2c1CCN(c1ccc(C)nn1)CC2,39.4
14,COc1c(C)cnc(CNC(=O)CCOCC(C)C)c1C,-74
15,COCC1CN(C(=O)COc2ccccc2)Cc2cn(C)nc21 (stereo not given),11.5
16,COCC(=O)NCc1cccc(Br)c1,3.81
17,Cc1csc(C(=O)N2CCC(S(C)(=O)=O)C2)c1 (stereo not given),12.3
18,c1cc(CNCc2ccc3c(c2)CCO3)cc(N2CCOCC2)n1,-1.58
19,CCN1CCOCC2(CCCN(C(=O)c3cnccn3)C2)C1 (stereo not given),-8.51
20,CC(C)N(CC(N)=O)Cc1csc(C(C)(C)C)n1,-7.31
21,CNC(=O)CN1CCC(CN(C)Cc2ccncc2Cl)CC1,-22.1
22,Cc1nc(CN2CCCC(NCc3ccc(C(N)=O)cc3)C2)no1 (stereo not given),11.2
23,COCCC(=O)N1CCOCC2(CCN(Cc3cccs3)C2)C1 (stereo not given),-5.31
24,O=C(Nc1ccc(-c2csnn2)cc1)NC(CCO)C1CC1 (stereo not given),6.11
